The values that follow come from PubChem BioAssay (EPA / NIEHS).

Read-out in assay [1]: Monokine induced gamma interferon (MIG), CXCL9 (gene 4283)
Briefly: BSK_3C_MIG: BioMAP Diversity Plus: 3C Assay for Monokine induced gamma interferon (MIG) Biomarker Activity (AID 2283021).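 On AC50: MIG protein level measured by immunoassay in the treated endothelial cultures.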 As to conditions: primary human endothelial cells (HUVEC); actives raise or lower the signal. An outline of the steps: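 HUVEC primary endothelial cultures dosed with chemical; MIG quantified by ELISA at 24 h. Data fitted bidirectionally against DMSO control, with parallel SRB total-protein staining for cytotoxicity.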

For assay [2], the target named is human Vitamin D Receptor (VDR), VDR (gene 7421) (UniProt P11473). Briefly: ATG_VDR_TRANS: Attagene TRANS-FACTORIAL HepG2 Assay for human Vitamin D Receptor (VDR) (AID 2283022; active means hit-call score of the fitted dose curve at least 0.9, where 1 is the maximum). An outline of the steps:
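HepG2 cells were transiently transfected with GAL4-UAS reporter units and a chimeric VDR-Gal4 construct, then dosed for 24 hours. Reporter mRNA was quantified by RT-PCR, fluorescent labeling, HpaI digestion and capillary electrophoresis; gain of signal analysed vs DMSO.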

Assay [3] is described as follows: BSK_3C_SRB: Viability Assessment in the BioMAP Diversity Plus: 3C Assay (AID 2283023).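 Further: fitted both ways against DMSO so a hit may be signal rise or drop.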 As to conditions: primary human endothelial cells (HUVEC). In a few lines:
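Human umbilical vein endothelial cells in the 3C system, treated 24 h. Total protein measured by 0.1% sulforhodamine B staining after 10% TCA fixation, read at 560 nm; bidirectional fit versus DMSO.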

Read-out in assay [4]: Matrix Metallopeptidase 1 (MMP1), MMP1 (gene 4312)
The assay can be described thus: BSK_BE3C_MMP1: BioMAP Diversity Plus: BE3C Assay for Matrix Metallopeptidase 1 (MMP1) Biomarker Activity (AID 2283024). The note with it: primary human bronchial epithelial cells; actives raise or lower the signal. In a few lines:
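Human primary bronchial epithelial cells (BE3C system) dosed for 24 h; MMP-1 quantified by ELISA. Bidirectional fit against DMSO; cytotoxicity tracked in parallel cultures by SRB total-protein staining.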

Assay [5] can be described thus: BSK_3C_Vis: BioMAP Diversity Plus: 3C Assay for Morphology Visualization (AID 2283025).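 Further: fitted both ways so gain or loss versus DMSO counts.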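 On AC50: light microscopy image of cell morphology used as background control.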 As to conditions: primary human endothelial cells (HUVEC). In a few lines: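 Human umbilical vein endothelial cell morphology was inspected by light microscopy 24 h after chemical dosing; scored bidirectionally relative to DMSO.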
Read-out in assay [6]: Pselectin, SELP (gene 6403)
Briefly: BSK_4H_Pselectin: BioMAP Diversity Plus: 4H Assay for Pselectin Biomarker Activity (AID 2283026). The note with it: primary human endothelial cells (HUVEC); actives raise or lower the signal. An outline of the steps:
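Primary human umbilical vein endothelial cells were treated 24 h, and cell-surface P-selectin was then quantified by ELISA. Bidirectional fit versus DMSO; cytotoxicity checked in parallel cultures by SRB total-protein staining.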

Assay [7] in a line: BSK_4H_SRB: Viability Assessment in the BioMAP Diversity Plus: 4H Assay (AID 2283027).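 Further: cells exposed to compound for 24 h before staining.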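 On AC50: curves fitted both ways versus DMSO so AC50 may be loss or gain.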 As to conditions: primary human endothelial cells (HUVEC). In a few lines:
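Human umbilical vein endothelial cells, 24 h after chemical dosing; total protein measured by 0.1% sulforhodamine B staining after 10% TCA fixation, read at 560 nm. Bidirectional fitting against DMSO.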

Assay [8] can be described thus: BSK_BE3C_SRB: Viability Assessment in the BioMAP Diversity Plus: BE3C Assay (AID 2283028).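 On AC50: fitted both ways so AC50 may mark signal gain or loss versus DMSO.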 The note with it: primary human bronchial epithelial cells. An outline of the steps: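 Human bronchial epithelial primary cells in confluent culture, 24 h after chemical dosing; total protein by 0.1% SRB staining after 10% TCA fixation, read at 560 nm. Bidirectional fitting versus DMSO baseline.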

Read-out in assay [9]: Urokinase-type plasminogen activator receptor (uPAR), PLAUR (gene 5329)
The assay can be described thus: BSK_4H_uPAR: BioMAP Diversity Plus: 4H Assay for Urokinase-type plasminogen activator receptor (uPAR) Biomarker Activity (AID 2283030). The note with it: primary human endothelial cells (HUVEC); actives raise or lower the signal. In a few lines: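 Human umbilical vein endothelial cells in the 4H system, 24 h after chemical dosing. Cell-surface uPAR measured by ELISA, fitted in both directions versus DMSO; cytotoxicity checked by SRB total protein in parallel cultures.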

Read-out in assay [10]: Thrombomodulin, THBD (gene 7056)
The assay can be described thus: BSK_3C_Thrombomodulin: BioMAP Diversity Plus: 3C Assay for Thrombomodulin Biomarker Activity (AID 2283029). As to conditions: primary human endothelial cells (HUVEC); actives raise or lower the signal. An outline of the steps:
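Human umbilical vein endothelial cells were exposed to chemicals for 24 h; cell-surface thrombomodulin quantified by ELISA, with bidirectional fitting against DMSO baseline.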

Inconclusive results are not listed. More than one record can exist for a structure, and the calls need not agree. The source made the active and inactive calls. How the source made its calls, unless noted: active means hit-call score of the fitted dose curve at least 0.9, where 1 is the maximum; inactive means score below 0.9.

Chain of human Vitamin D Receptor (VDR), VDR (gene 7421) (P11473 whole entry, looked up, the tested form may be a part): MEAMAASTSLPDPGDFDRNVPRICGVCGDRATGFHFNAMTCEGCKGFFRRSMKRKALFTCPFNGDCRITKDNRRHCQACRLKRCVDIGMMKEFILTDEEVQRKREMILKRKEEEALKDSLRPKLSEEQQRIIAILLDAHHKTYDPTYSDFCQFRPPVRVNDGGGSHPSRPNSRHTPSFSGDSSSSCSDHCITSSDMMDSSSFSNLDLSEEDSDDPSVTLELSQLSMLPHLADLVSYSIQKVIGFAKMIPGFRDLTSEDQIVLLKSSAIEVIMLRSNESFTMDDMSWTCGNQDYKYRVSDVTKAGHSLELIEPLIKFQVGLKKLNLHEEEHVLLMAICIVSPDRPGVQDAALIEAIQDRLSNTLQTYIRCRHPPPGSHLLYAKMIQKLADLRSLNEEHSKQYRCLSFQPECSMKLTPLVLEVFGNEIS

Turning to `CC(C)(C)C(O)C(Oc1ccc(Cl)cc1)n1cncn1` (stereo not given), the outcome in assay [1], in assay [2], in assay [3], in assay [4], in [5] and in assay [6] was inactive. Further, the result in assay [7], in [8] and in assay [9] was inactive.
Consider `CCOCN(C(=O)CCl)c1c(C)cccc1CC`, for which the outcome in assay [1], in [2], in [4], in assay [7], in assay [10] and in assay [9] was inactive. Moreover, the half-maximal activity concentration (AC50) – broadly, the midpoint of the concentration-response curve, whichever way the signal moves – is 18.2 µM (active) in assay [3], 39 µM (active) in assay [5], 11.4 µM (active) in assay [6] and 20 µM (active) in [8].
`[2H]C1([2H])[n+]2ccccc2-c2cccc[n+]2C1([2H])[2H]`: the result in assay [1], in assay [2], in assay [3], in assay [5], in assay [6] and in [7] was inactive. Further, the figures for the AC50 in assay [4], in [8] and in assay [9] were 2.08 µM (active), 13.3 µM (active) and 1.49 µM (active), respectively.
For `COC(=O)c1ccccc1CS(=O)(=O)NC(=O)Nc1nc(OC)cc(OC)n1`, the result in [1], in [2], in assay [3], in [4], in assay [5] and in assay [6] was inactive. Also, the result in assay [7], in assay [8] and in assay [9] was inactive.
As for `O=C(O)C(F)(F)C(F)(F)C(F)(F)C(F)(F)C(F)(F)C(F)(F)C(F)(F)F`, the result in assay [1], in assay [2], in [3], in assay [4], in [5] and in assay [6] was inactive. Further, the result in assay [7], in assay [8] and in [9] was inactive. In addition, the AC50 is 46.1 µM (active) in assay [3], 25.8 µM (active) [middle of 5 runs] in assay [4] and 1.49 µM (active) in assay [9].
As for `C#CCN1C(=O)COc2cc(F)c(N3C(=O)C4=C(CCCC4)C3=O)cc21`, the result in assay [1], in assay [2], in [3], in [4], in assay [5] and in assay [6] was inactive. Also, the result in assay [7], in [8] and in [9] was inactive.
Turning to `CCC(C)(C)C(=O)OC1=C(c2ccc(Cl)cc2Cl)C(=O)OC12CCCCC2`, the AC50 in assay [1] is 35.2 µM (active); in assay [3], 26.1 µM (active); in assay [4], 36.6 µM (active); in assay [5], 29.4 µM (active); in assay [6], 36.5 µM (active); in assay [7], 34.3 µM (active). The half-maximal activity concentration (AC50) in assay [8] was 31.3 µM (active); in assay [9], 32 µM (active). The compound was called inactive in [2] and in assay [10].
With `CCC(C)Nc1c([N+](=O)[O-])cc(C(C)(C)C)cc1[N+](=O)[O-]` (stereo not given), the result in [1], in assay [2], in assay [10] and in assay [9] was inactive. The AC50 is 20.2 µM (active) in [3]; 11.1 µM (active) in assay [4]; 39 µM (active) in assay [5]; 20 µM (active) in [6]; 19.7 µM (active) in [7]; 14.7 µM (active) in assay [8].
With `O=C(Nc1ccccc1)Nc1cnns1`, the outcome in assay [1], in assay [2], in [3], in assay [4], in assay [5] and in assay [6] was inactive. Further, the outcome in assay [7], in assay [8] and in assay [9] was inactive.
Regarding `CNC(=O)CSP(=S)(OC)OC`, the result in [1], in assay [2], in assay [3], in assay [4], in assay [5] and in assay [6] was inactive. In addition, the result in [7], in assay [8] and in [9] was inactive.
As to `O=C(O)CCCOc1ccc(Cl)cc1Cl`, the outcome in assay [1], in assay [2], in assay [3], in assay [4], in assay [5] and in [6] was inactive. Further, the result in [7], in assay [8], in [10] and in assay [9] was inactive.
Regarding `CC[C@H](C)[C@H]1O[C@]2(C=C[C@@H]1C)C[C@@H]1C[C@@H](C/C=C(\C)[C@@H](O[C@H]3C[C@H](OC)[C@@H](O[C@H]4C[C@H](OC)[C@@H](O)[C@H](C)O4)[C@H](C)O3)[C@@H](C)/C=C/C=C3\CO[C@@H]4[C@H](O)C(C)=C[C@@H](C(=O)O1)[C@]34O)O2` (tested in a mixture with another compound), the AC50 is 12.1 µM (active) in assay [1]; 5.58 µM (active) in [3]; 11.1 µM (active) in [4]; 3.78 µM (active) in [5]; 5.3 µM (active) in assay [6]; 8.22 µM (active) in assay [7]. Besides, the AC50 is 4.65 µM (active) in [8] and 8.93 µM (active) in assay [9]. Also, the outcome in [2] was inactive.
